From PubChem BioAssay (Tox21)
Unmarked numbers belong to inactive results. Results filed as inconclusive are left out. Where a call stands in place of a potency, no number is given. Calls of active or inactive are those of the source. Unless noted, calls come from the whole dose curve.

Columns and labels:
[1] = Nuclear factor erythroid 2-related factor 2/antioxidant responsive element (Nrf2/ARE) small molecule agonists: qHTS cell viability counter screen in human keratinocytes (AID 1919968; active = well fitted curve in the direction sought with a large enough effect in the repeat runs; an effect the other way counts as inactive or inconclusive; note: nearly all actives have a fitted effect of over 55% in size; note: potency is the fitted concentration of half-maximal effect)
Procedure, shortened: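 Stably transfected HaCaT (KeratinoSens), 1,500/well. Test agents in DMSO were applied for 23 h, 37 C/5% CO2. CellTiter-Fluor was incubated 1 h before the fluorescence read.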

[2] = Nuclear factor erythroid 2-related factor 2/antioxidant responsive element (Nrf2/ARE) small molecule agonists: luciferase reporter gene qHTS assay in human keratinocytes (AID 1919969); note: nearly all actives have a fitted effect of over 35% in size; note: potency is the fitted concentration of half-maximal effect
[3] = biological target: Gonadotropin-releasing hormone receptor (Homo sapiens) (UniProt P30968); test: Human gonadotropin-releasing hormone receptor (GnRHR) small molecule agonists, calcium flux assay in GnRHR-HEK293 cells (AID 1920063); note: nearly all actives have a fitted effect of over 35% in size
Procedure, shortened: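 Stable human GnRHR HEK293 line. 18 h plating, then calcium dye for 1 h at 37 C. Agonist-mode compound addition from DMSO stocks; fluorescence monitored 3 min.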

[4] = biological target: KiSS-1 receptor (Homo sapiens) (UniProt Q969F8); test: Human kisspeptin (KISS1R) small molecule agonists, calcium flux assay in KISS1R-HEK293 cells (AID 1920064; active = well fitted curve in the direction sought with a large enough effect in the repeat runs; an effect the other way counts as inactive or inconclusive)
Procedure, shortened: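 After overnight (18 h) culture at 37 C/5% CO2, human KISS1R-HEK293 cells received calcium dye for 1 h, then test compound; emission at 540 nm (excitation 480 nm) was tracked for 3 min.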

[5] = G protein-coupled receptor (GPCR) small molecule agonists, calcium flux assay: HEK293 wild type cell line counter screen (AID 1920065)
Procedure, shortened: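 Following 18 h incubation at 37 C/5% CO2, plates got calcium dye for 1 h; compounds, ATP or DMSO were then pinned in and fluorescence followed kinetically (480/540 nm).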

[6] = p53 small molecule agonists, cell-based qHTS assay with rat liver microsomes (AID 1963578)
Procedure, shortened: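 Rat liver microsome activation: microsomes 0.5 mg/mL, NADPH 0.5 mg/mL final; p53RE-bla cells, 16 h 37 C; LiveBLAzer readout, 2 h RT dark.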

[7] = p53 small molecule agonists, cell-based qHTS assay: qHTS cell viability counter screen (AID 1963581); note: nearly all actives have a fitted effect of over 45% in size
Procedure, shortened: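 qHTS counter screen: 16 h compound exposure at 37 C of p53RE-bla HCT-116 cells (4,000 per well, seeded 5 h prior), cell viability by ATP luminescence.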

[8] = p53 small molecule agonists, cell-based qHTS assay (AID 1963582; active = well fitted activation curve with a large enough effect in the signal ratio in the repeat runs, not every such curve was filed as active; the % refers to the signal ratio; note: potency is the fitted concentration of half-maximal effect)
Procedure, shortened: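 Measured: fluorescence from cleaved LiveBLAzer substrate. System: p53RE-bla cells, 16 h compound treatment at 37 C, 2 h substrate step at room temperature.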

[9] = biological target: 5-hydroxytryptamine receptor 2A (Homo sapiens) (UniProt P28223); test: 5-hydroxytryptamine receptor 2A (HTR2A) small molecule agonists, cell-based qHTS assay (AID 1963587); note: nearly all actives have a fitted effect of over 30% in size; note: potency is the fitted concentration of half-maximal effect
Procedure, shortened: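 HTR2A-CHO cells, plated 18 h at 37 C/5% CO2, dye-loaded 1 h at 37 C; compounds in DMSO added by pin tool (agonist mode). Intracellular calcium flux read as kinetic fluorescence on FDSS over 2 min at 1 s intervals.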

[10] = biological target: Muscarinic acetylcholine receptor M1 (Homo sapiens) (UniProt P11229); test: Cholinergic receptor muscarinic 1 (CHRM1) small molecule antagonists, cell-based qHTS assay (AID 1963588); note: nearly all actives have a fitted effect of over 40% in size; note: potency is the fitted concentration of half-maximal effect
Procedure, shortened: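 Compounds were tested at 15 concentrations in three independent runs. Dye-loaded CHRM1-CHO cells were exposed 5 min at room temperature before stimulation by acetylcholine added at 50nM. Intracellular calcium was read kinetically on FDSS for 3 min.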

[11] = biological target: Muscarinic acetylcholine receptor M1 (Homo sapiens) (UniProt P11229); test: Cholinergic receptor muscarinic 1 (CHRM1) small molecule agonists, cell-based qHTS assay (AID 1963589); note: nearly all actives have a fitted effect of over 35% in size
Procedure, shortened: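 Kinetic fluorescence (1 s intervals) of calcium-sensitive dye in human M1 CHO cells after compound addition; cells pre-incubated 18 h at 37 C/5% CO2 and dye-loaded 1 h.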

[12] = biological target: Beta-2 adrenergic receptor (Homo sapiens) (UniProt P07550); test: Adrenergic beta2 receptor (ADRB2) small molecule agonists, cell-based qHTS assay (AID 1963593);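 note: CHO cells stably overexpressing human ADRB2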
Procedure, shortened: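 CHO cells stably over-expressing ADRB2 were plated overnight at 37C, then dosed with compounds plus a stimulation mix containing 100uM IBMX and 25uM Ro-20-1724 for 0.5hr at room temperature. cAMP was measured by HTRF competition, 1hr.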

[13] = biological target: D(2) dopamine receptor (Homo sapiens) (UniProt P14416); test: Dopamine D2 receptor (DRD2) small molecule agonists, cell-based qHTS assay (AID 1963594); note: nearly all actives have a fitted effect of over 35% in size
Procedure, shortened: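 HEK293 cells stably expressing DRD2 were cultured 24 h at 37 C, then given Ro20-1724 (0.1 mM final) and compounds for 10 min at room temperature. NKH477 (200nM) was then added for 30 min. cAMP was read by HTRF.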

[14] = biological target: D(2) dopamine receptor (Homo sapiens) (UniProt P14416); test: Dopamine D2 receptor (DRD2) small molecule antagonists, cell-based qHTS assay (AID 1963595; active = well fitted inhibition curve with a large enough effect in the signal ratio in the repeat runs, with a control signal flat; the % refers to the signal ratio)
Procedure, shortened: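 Stable D2 receptor HEK293 line, 24 h after seeding. Compound preincubated 10 min, then quinpirole (12 nM) with forskolin analogue NKH477 (200 nM), 30 min, room temperature. Detection by time-resolved FRET of cAMP.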

[15] = p53 small molecule agonists, cell-based qHTS assay with rat liver microsomes: qHTS cell viability counter screen (AID 1963580); note: nearly all actives have a fitted effect of over 45% in size
Procedure, shortened: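 Counter screen for cytotoxicity under metabolic activation: rat liver microsomes and NADPH, 0.5 mg/mL final each, added with compounds to p53RE-bla HCT-116 cells; 16 h at 37 C, then ATP luminescence read.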

[16] = biological target: 5-hydroxytryptamine receptor 2A (Homo sapiens) (UniProt P28223); test: 5-hydroxytryptamine receptor 2A (HTR2A) small molecule antagonists, cell-based qHTS assay (AID 1963586); note: nearly all actives have a fitted effect of over 45% in size; note: potency is the fitted concentration of half-maximal effect
Procedure, shortened: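 CHO cells stably expressing human HTR2A were plated for 18 h at 37 C, then loaded with calcium dye for 1 h. Compounds were preincubated 5 min at room temperature before DOI (4 nM solution) was added. Kinetic fluorescence was read for 3 min.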

[17] = cAMP Responsive Elements (CRE) small molecule agonists, cell-based qHTS assay (AID 1963590)
Procedure, shortened: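 Test agents in DMSO were incubated 3 h at 37 C/5% CO2 with CRE-bla HEK 293T cells seeded 18 h earlier; LiveBLAzer B/G FRET substrate was added and read after 2 h at room temperature.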

[18] = cAMP Responsive Elements (CRE) small molecule antagonists, cell-based qHTS assay (AID 1963591; active = well fitted inhibition curve with a large enough effect in the signal ratio in the repeat runs, not every such curve was filed as active; the % refers to the signal ratio)
Procedure, shortened: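 Reporter line CRE-bla HEK 293T in dialyzed-FBS DMEM; cells preincubated 18 h, treated 3 h with compound plus NKH477 (0.25 uM final); LiveBLAzer FRET, 2 h RT.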

[19] = biological target: Beta-2 adrenergic receptor (Homo sapiens) (UniProt P07550); test: Adrenergic beta2 receptor (ADRB2) small molecule antagonists, cell-based qHTS assay (AID 1963592); note: series mostly up to about 92 µM; nearly all actives have a fitted effect of over 50% in size
Procedure, shortened: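 Assay format: CHO-ADRB2 cells, 18-20hr seeding at 37C/5% CO2, then compound plus 1nM isoproterenol agonist mix for 0.5hr RT. Homogeneous time-resolved fluorescence cAMP detection after 1hr, expressed as 665/615 nm ratio.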

[20] = p53 small molecule agonists, cell-based qHTS assay with human liver microsomes: qHTS cell viability counter screen (AID 1963579); note: nearly all actives have a fitted effect of over 45% in size
Procedure, shortened: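 Luminescent CellTiter-Glo read-out, 30 min at room temperature, gauged cytotoxicity in p53RE-bla cells exposed 16 h at 37 C to DMSO-dissolved compounds with metabolic activation by human liver microsomes and NADPH, each 0.5 mg/mL final.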

Sequence of 5-hydroxytryptamine receptor 2A (Homo sapiens) (P28223 whole entry, looked up): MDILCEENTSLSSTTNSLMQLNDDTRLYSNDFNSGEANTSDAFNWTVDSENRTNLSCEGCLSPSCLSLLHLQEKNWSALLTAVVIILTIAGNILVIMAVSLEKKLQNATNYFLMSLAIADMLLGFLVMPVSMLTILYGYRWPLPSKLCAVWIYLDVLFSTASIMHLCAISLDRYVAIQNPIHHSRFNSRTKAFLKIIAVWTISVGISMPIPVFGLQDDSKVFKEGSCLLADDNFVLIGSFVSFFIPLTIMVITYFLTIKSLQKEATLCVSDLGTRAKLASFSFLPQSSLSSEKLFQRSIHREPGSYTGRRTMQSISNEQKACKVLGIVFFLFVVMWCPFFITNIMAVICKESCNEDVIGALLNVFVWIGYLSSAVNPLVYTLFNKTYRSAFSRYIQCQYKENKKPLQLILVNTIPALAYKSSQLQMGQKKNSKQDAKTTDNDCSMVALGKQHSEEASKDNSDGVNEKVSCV
Sequence of KiSS-1 receptor (Homo sapiens) (Q969F8 whole entry, looked up): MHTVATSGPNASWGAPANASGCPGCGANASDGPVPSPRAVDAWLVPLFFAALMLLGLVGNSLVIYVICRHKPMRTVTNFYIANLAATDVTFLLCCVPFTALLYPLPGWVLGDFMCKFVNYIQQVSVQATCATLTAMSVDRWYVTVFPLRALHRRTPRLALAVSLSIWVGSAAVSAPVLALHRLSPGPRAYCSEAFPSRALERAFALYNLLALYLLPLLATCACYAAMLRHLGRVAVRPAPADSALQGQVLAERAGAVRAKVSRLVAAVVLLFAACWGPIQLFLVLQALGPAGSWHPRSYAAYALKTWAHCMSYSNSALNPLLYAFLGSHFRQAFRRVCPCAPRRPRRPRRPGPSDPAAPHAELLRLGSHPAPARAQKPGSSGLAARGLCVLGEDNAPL
Sequence of Beta-2 adrenergic receptor (Homo sapiens) (P07550 whole entry, looked up): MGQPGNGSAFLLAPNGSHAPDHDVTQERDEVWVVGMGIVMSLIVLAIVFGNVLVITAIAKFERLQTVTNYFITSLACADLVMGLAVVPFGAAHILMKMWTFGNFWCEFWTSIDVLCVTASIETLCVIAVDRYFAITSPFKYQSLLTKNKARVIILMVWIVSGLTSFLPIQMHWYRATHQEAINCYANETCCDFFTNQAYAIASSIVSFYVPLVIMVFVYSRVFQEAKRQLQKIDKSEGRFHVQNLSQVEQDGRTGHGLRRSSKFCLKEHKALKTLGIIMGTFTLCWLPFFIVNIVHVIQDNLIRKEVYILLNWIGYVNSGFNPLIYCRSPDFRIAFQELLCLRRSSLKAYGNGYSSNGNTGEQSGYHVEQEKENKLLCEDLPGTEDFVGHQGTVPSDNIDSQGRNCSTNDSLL
Sequence of Muscarinic acetylcholine receptor M1 (Homo sapiens) (P11229 whole entry, looked up): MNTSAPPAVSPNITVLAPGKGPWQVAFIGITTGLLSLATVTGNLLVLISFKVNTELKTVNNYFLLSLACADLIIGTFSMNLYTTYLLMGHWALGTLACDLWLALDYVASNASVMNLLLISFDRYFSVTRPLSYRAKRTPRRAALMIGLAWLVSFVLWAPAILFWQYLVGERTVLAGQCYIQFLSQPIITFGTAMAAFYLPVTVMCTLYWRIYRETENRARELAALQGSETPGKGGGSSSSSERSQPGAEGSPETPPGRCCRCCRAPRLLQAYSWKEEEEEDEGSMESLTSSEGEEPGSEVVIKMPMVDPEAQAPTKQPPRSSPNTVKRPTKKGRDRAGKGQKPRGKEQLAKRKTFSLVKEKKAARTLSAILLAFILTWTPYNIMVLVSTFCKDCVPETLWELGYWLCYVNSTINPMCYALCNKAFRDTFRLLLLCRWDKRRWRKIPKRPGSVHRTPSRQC
Sequence of D(2) dopamine receptor (Homo sapiens) (P14416 whole entry, looked up): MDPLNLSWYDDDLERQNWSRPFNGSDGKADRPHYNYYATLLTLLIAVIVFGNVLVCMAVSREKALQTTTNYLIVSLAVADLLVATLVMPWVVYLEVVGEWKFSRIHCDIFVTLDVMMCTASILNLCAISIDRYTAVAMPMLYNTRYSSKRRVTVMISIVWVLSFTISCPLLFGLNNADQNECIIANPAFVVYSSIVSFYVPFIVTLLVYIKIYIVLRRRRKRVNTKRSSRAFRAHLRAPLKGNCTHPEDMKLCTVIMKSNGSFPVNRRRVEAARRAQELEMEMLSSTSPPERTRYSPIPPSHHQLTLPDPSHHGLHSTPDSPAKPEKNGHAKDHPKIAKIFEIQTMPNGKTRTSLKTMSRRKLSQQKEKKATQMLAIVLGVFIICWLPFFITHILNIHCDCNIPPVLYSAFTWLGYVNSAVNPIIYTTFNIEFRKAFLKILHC
Sequence of Gonadotropin-releasing hormone receptor (Homo sapiens) (P30968 whole entry, looked up): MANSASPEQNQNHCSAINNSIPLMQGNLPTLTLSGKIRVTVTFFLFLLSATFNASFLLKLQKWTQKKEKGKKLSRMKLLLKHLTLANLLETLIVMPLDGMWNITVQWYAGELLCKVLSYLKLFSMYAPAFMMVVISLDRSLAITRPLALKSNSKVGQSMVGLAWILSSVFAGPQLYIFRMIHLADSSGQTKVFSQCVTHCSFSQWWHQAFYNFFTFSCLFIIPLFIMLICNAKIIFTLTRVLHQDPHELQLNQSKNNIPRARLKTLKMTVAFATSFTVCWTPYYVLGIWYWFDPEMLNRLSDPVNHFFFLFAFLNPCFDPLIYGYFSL

Compound | Potency [1] | Potency [2] | Potency [3] | Potency [4] | Potency [5] | Potency [6] | Potency [7] | Potency [8] | Potency [9] | Potency [10] | Potency [11] | Potency [12] | Potency [13] | Potency [14] | Potency [15] | Potency [16] | Potency [17] | Potency [18] | Potency [19] | Potency [20]
CCCCN(CCN(CCCC)C(=O)N1CCOCC1)C(=O)N1CCOCC1 | 29.8 µM (active) | 21.1 µM (active) | inactive | inactive | inactive | inactive | inactive | inactive | inactive | inactive | inactive | inactive | inactive | inactive |  |  |  |  |  | 
CCCc1ccccc1O | inactive | inactive | inactive | inactive | inactive |  | inactive | inactive | inactive | inactive | inactive |  | inactive | inactive | inactive | inactive | inactive | inactive | inactive | 
O=C(O)CCCl | inactive | inactive | inactive | inactive | inactive |  | inactive | inactive |  | inactive | inactive | inactive | inactive |  | inactive | inactive |  |  |  | inactive
Clc1ccc(Nc2nnc(Cc3ccncc3)c3ccccc23)cc1 | inactive | inactive | inactive | inactive | inactive | inactive | inactive | inactive | inactive | 18.3 µM (active) | inactive |  | inactive | inactive | inactive | 18.3 µM (active) | inactive | inactive | inactive | inactive
COc1ccc(NC(=O)CC(C)=O)cc1 | inactive | inactive | inactive | inactive | inactive |  |  | inactive | inactive | inactive | inactive | inactive | inactive | inactive |  | inactive | inactive | inactive | inactive | inactive
Cc1cc(C2CCCCC2)n(O)c(=O)c1 | 13.3 µM (active) | inactive | inactive | inactive | inactive | inactive | inactive |  |  |  |  | inactive | inactive |  |  |  | inactive |  | inactive | 
CC[C@]1(O)C[C@H]2CN(CCc3c([nH]c4ccccc34)[C@@](C(=O)OC)(c3cc4c(cc3OC)N(C=O)[C@H]3[C@@](O)(C(=O)OC)[C@H](OC(C)=O)[C@]5(CC)C=CCN6CC[C@]43[C@@H]65)C2)C1 | inactive | 0.596 µM (active) | inactive | inactive | inactive | inactive |  |  |  |  |  | inactive |  | inactive |  |  |  |  | inactive | 
CCCCNCCCC | inactive | inactive | inactive | inactive | inactive |  | inactive | inactive | inactive | inactive | inactive | inactive | inactive | inactive | inactive | inactive | inactive | inactive | inactive | inactive
CCCCCCNC(=O)n1cc(F)c(=O)[nH]c1=O | inactive | inactive | inactive | inactive | inactive |  |  | 5 µM (active) |  |  |  | inactive | inactive | inactive | inactive |  | inactive |  | inactive | inactive
CCOc1ccc(O)cc1 | inactive | inactive | inactive | inactive | inactive |  |  | inactive | inactive | inactive | inactive |  | inactive | inactive | inactive | inactive | inactive | inactive | inactive | inactive
CNC(=S)NN | 12.2 µM (active) | 6.11 µM (active) | inactive | inactive | inactive | inactive | inactive |  | inactive | inactive | inactive | inactive | inactive | inactive |  | inactive | inactive |  | inactive | 
c1ccc(C[n+]2cccc3ccccc32)cc1 | inactive | inactive | inactive | inactive | inactive |  |  | inactive | inactive | inactive | inactive |  | inactive | inactive | inactive | inactive | inactive | inactive | inactive | inactive
COC(=O)Nc1nc2ccc(C(=O)C3CC3)cc2[nH]1 | inactive | 8.41 µM (active) | inactive | inactive | inactive | inactive |  |  | inactive | inactive | inactive |  | inactive | inactive |  | inactive | inactive | inactive | inactive | 
O=C=NC1CCC(CC2CCC(N=C=O)CC2)CC1 (stereo unspecified) | 12.2 µM (active) | inactive | inactive | inactive | inactive |  | inactive | inactive | 1.95 µM (active) | 4.21 µM (active) | inactive | inactive | inactive |  | inactive | 2.98 µM (active) | inactive | inactive | inactive | inactive
Nc1ccc(-c2ccc(F)cc2)cc1 | inactive | inactive | inactive | inactive | inactive |  | inactive | inactive |  | inactive |  |  | inactive | inactive | inactive |  | inactive |  | inactive | inactive
CCO[Si](CC(C)C)(OCC)OCC | inactive | inactive | inactive | inactive | inactive |  | inactive |  | inactive | inactive | inactive |  |  | inactive | inactive | inactive | inactive | inactive | inactive | inactive
